Molecules are shown by their SMILES. About 3,300 (1.1%) of roughly 300,000 compounds were called active. About 6% were inconclusive and are not listed. Only a selection was taken, and actives are over-represented in it overall. Unmarked numbers belong to inactive results.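 Rule for the calls: active = more than half of the replicate wells show a fall in the fluorescence ratio signal beyond about 16% (limit read from the data, passing the limit was not always enough); inconclusive = exactly half of the replicate wells pass the set limit; inactive = fewer than half of replicates pass the limit.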

The test system of the assay is Ran GTPase (GTP-bound) - importin-beta complex. The assay is described as follows: disruptors of Ran-importin-beta complex formation – biochemical, FRET, CFP-Ran, YFP-importin-beta, homogeneous, primary screen (AID 2216).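 Note: 0% = DMSO wells and 100% = Ran loaded with GDP instead of GTP.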 Particulars: cell-free CFP-Ran/YFP-importin-beta FRET ratio; stronger effect = higher value; concentration not given here.
Regarding `Cc1nc(-c2ccc(F)cc2)c(CC(=O)Nc2cc(S(=O)(=O)N3CCCCC3)ccc2C)s1`, the inhibition is 1.23%.

With `Cc1ccc(CCNC(=O)c2ccc3nc4ccccc4c(=O)n3c2)cc1`, the inhibition is 8.55%.

With `CCOC(=O)N1CCN(Cc2nnc(-c3ccccc3Cl)o2)CC1`, the inhibition is -2.66%.

In the case of `CCc1ccc(C(=O)COC(=O)c2ccco2)cc1`, the inhibition was -1.46%.

Consider `Cc1cccc(NC(=O)c2cccc(S(=O)(=O)N3CCCC3)c2)n1`, for which the inhibition was 1.93%.

As to `CC(=O)Oc1ccc2c(C)c(CC(C)O)c(=O)oc2c1` (stereo not drawn), the inhibition was 10%.

`Cc1ccc(N2CCN(c3ccc(C)cc3)C2c2ccccn2)cc1`: the inhibition is 20.1% (active).

`NC(=O)c1c(Nc2nc3c(F)cccc3s2)sc2c1CCCC2`: the inhibition is 154% (active).

For `Cc1ccc(-c2cc(=O)[nH]c(NCc3ccccc3)n2)cc1`, the inhibition is 4.99%.

`Cn1cnnc1SCc1nnc(-c2ccccc2Br)o1`: the inhibition is 2.51%.

Regarding `CCN(CC)C(=O)CCC(=O)Nc1ccc(C(=O)OC)cc1`, the inhibition was -3.39%.

`O=C1C=C(c2ccccc2)CCC1`: the inhibition was 3.08%.

On to `Nc1cccc2c1C(=O)N(Cc1nnc(-c3ccccc3Br)o1)C2=O`, for which the inhibition is 35.1% (active).

Take `C=CCNC(=S)N1CCc2[nH]c3ccccc3c2C1`: the inhibition was 3.44%.

As for `CC(Oc1ccc(F)cc1)C(=O)Nc1ccccc1C(=O)NC1CC1` (stereo not drawn), the inhibition was -6.02%.

With `NC(=O)c1cc2ccccc2o/c1=N/NC(=O)c1cccc(F)c1`, the inhibition is -7.02%.

As to `Cc1ccc(S(=O)(=O)CCC(=O)OCC(=O)N(C)C2CCS(=O)(=O)C2)cc1` (stereo not drawn), the inhibition was -1.57%.

Turning to `CCN1CCN(C2CCCCC2NS(=O)(=O)c2ccc(Cl)cc2)CC1` (stereo not drawn), the inhibition is 1.58%.

For the compound `Cc1ccc(/C=C(\C#N)C(=O)Nc2cccc3ncccc23)o1`, the inhibition was 24.4% (active).

Take `O=C(CN1CCOCC1)Nc1c(-c2ccccc2)c2cc(Br)ccc2[nH]c1=O`: the inhibition was -3.33%.

Regarding `Cn1c(-c2ccc(C(=O)c3ccccc3)s2)nc2ccccc21`, the inhibition was 21.5% (active).

`COc1ccc(CCC(=O)c2ccc(OC)cc2)cc1`: the inhibition is 0.925%.

On to `CCCNC(=O)c1ccc(N2CCC3(CC2)CC(c2cccc(Br)c2)=NO3)c(NC(=O)c2ccco2)c1`, for which the inhibition was -1.47%.

Turning to `CN(C)C(CNC(=O)c1cccc(S(=O)(=O)Nc2ccc(Br)cc2)c1)c1ccco1` (stereo not drawn), the inhibition is -0.145%.

Regarding `O=C(Oc1ccc(-c2nnco2)cc1)c1ccc(F)c(S(=O)(=O)N2CCOCC2)c1`, the inhibition is 1.51%.

In the case of `O=[N+]([O-])c1ncc(Br)cc1Nc1ccccc1`, the inhibition was 6.49%.

With `CCOC(=O)c1cccc(NC(=O)CN2C(=O)C3CC=CCC3C2=O)c1` (stereo not drawn), the inhibition is 3.31%.

In the case of `CC(=O)c1ccc(-c2ccc(Cn3c(C)nc4cc(N)c(C)nc43)cc2)cc1`, the inhibition is 27.1% (active).

With `CCC1CCC/C1=N\NC(=O)c1ccc(Cl)cc1` (stereo not drawn), the inhibition is -0.716%.

For the compound `COC(=O)Cc1[nH]n(-c2nc3ccccc3s2)c(=O)c1C(C)=Nc1ccc(OC)cc1`, the inhibition was -3.75%.

In the case of `Nc1nonc1-c1nc2ccccc2n1Cc1ccc(F)cc1`, the inhibition was 3.99%.

With `CCN(CC(=O)Nc1c(F)cccc1F)C(=O)c1ccc(-c2ccccc2)cc1`, the inhibition was -2.68%.

Regarding `COc1ccc(Cl)cc1NC(=O)CN(C)C(=O)c1cc(-c2cccs2)nn1-c1ccccc1`, the inhibition was 0.469%.

For the compound `CCOC(=O)c1cccc(NC(=O)c2ccc(F)cc2F)c1`, the inhibition was -2.82%.

As for `CCOc1ccc(N2CC(C(=O)NCc3ccccn3)CC2=O)cc1` (stereo not drawn), the inhibition was -1.93%.

Regarding `N#Cc1c(N)n(CCOC(=O)c2ccc(Cl)cc2)c2nc3ccccc3nc12`, the inhibition was 39.9% (active).

As for `CCOC(=O)C1=C(O)/C(=C/c2cc(C)n(-c3ccccc3)c2C)N=C1C`, the inhibition was 3.69%.

As for `Cc1cc2nc3c(=O)n(Cc4ccccc4)c(=O)[nH]c3nc2cc1N`, the inhibition is -261%.

With `CC(C)(C)OC(=O)NNc1c2ccccc2nc2ccccc12`, the inhibition was 45.2% (active).

For `CC(C)Nc1nnc(SC(C)C(=O)N(C)C2CCCCC2)s1` (stereo not drawn), the inhibition is 2.7%.

`COCC1CCN(C(=O)c2ccc3oc(Cc4ccccc4)nc3c2)C1` (stereo not drawn): the inhibition is 1.03%.

Turning to `O=C(/C(=C/c1cccc(Cl)c1)c1nc2ccccc2[nH]1)c1ccccc1`, the inhibition was 2.15%.

`NC1=NC(c2ccc([N+](=O)[O-])cc2)N(c2ccc(F)cc2)C(N)=N1` (stereo not drawn): the inhibition was 1.29%.

Take `CS(=O)(=O)N(CC(=O)N1CCc2ccccc2C1)c1ccc(Br)cc1`: the inhibition is 0.322%.

For `O=C(Nc1nc2c(F)cc(F)cc2s1)C1COc2ccccc2O1` (stereo not drawn), the inhibition is -1.75%.

Take `CC(C)(C)c1ccc(C(=O)NCCC(=O)NCc2ccco2)cc1`: the inhibition is 1.67%.

For `CCN(CC(=O)Nc1c(F)cccc1F)C(=O)C1CCC1`, the inhibition is 0.154%.

In the case of `Cc1cc(Nc2ccccc2)n(CCC#N)n1`, the inhibition was 64.2% (active).

Take `Cc1ccc(NC(=O)COc2ccc(/C=C3/NC(=O)NC3=O)cc2)cc1`: the inhibition is -1.54%.

For `O=S(=O)(NCCCc1ccccc1)c1ccc(Br)cc1`, the inhibition is -1.87%.

As for `CCN1C(=O)[C@H]2[C@@H](c3ccc(-c4ccc(F)cc4)cc3)N[C@@](Cc3ccccc3)(C(=O)OC)[C@H]2C1=O`, the inhibition is -2.12%.

With `N#C/C(=C/c1ccc(N2CCOCC2)o1)C(=O)N1CCOCC1`, the inhibition was 39.5% (active).

As to `COC(=O)CSc1nc2ccccc2c(=O)n1Cc1ccccc1`, the inhibition is 5.12%.

Turning to `Fc1ccc(CNc2nc3ccccc3n3nnnc23)cc1`, the inhibition was 28.7% (active).

As for `Cc1ccc2nc(N3CCN(C(=O)c4ccco4)CC3)sc2c1`, the inhibition is -2.41%.

For `COC(=O)COc1ccc2c(c1C)O/C(=C\c1ccco1)C2=O`, the inhibition is 47.4% (active).

As to `CCCc1ccc(-c2c(C)sc(NC(=O)c3ccnn3C)c2C#N)cc1`, the inhibition was 69.5% (active).

With `COc1ccc2c(CN3CCN(S(=O)(=O)c4cccs4)CC3)cc(=O)oc2c1`, the inhibition is -2.73%.

As for `Brc1cnc2ccccc2c1N1CCCCC1`, the inhibition is -1.98%.

Take `COCCN1C(=O)N[C@@H](CCc2ccccc2)[C@H](C(C)=O)[C@H]1C`: the inhibition was -2.31%.

`CCCCn1c(N)c(N(CCOC)C(=O)c2cccc(S(=O)(=O)N3CCCCC3)c2)c(=O)[nH]c1=O`: the inhibition was 6.51%.

Turning to `CCCCn1c(N)c(N(CCOC)C(=O)c2sc3ccccc3c2Cl)c(=O)[nH]c1=O`, the inhibition is 7.27%.

Consider `Cc1ccccc1NC(=O)Cn1c(=O)n(CC2CCCO2)c(=O)c2ccccc21` (stereo not drawn), for which the inhibition is 0.402%.

On to `Cc1ccc(C(=O)NC(=S)NCCN2CCOCC2)cc1`, for which the inhibition was -2.12%.

Regarding `CCCCN1C(=O)/C(=C2/Sc3ccc(Cl)cc3N2CC)SC1=S`, the inhibition is 0.428%.

`O=C(Nc1ccccc1)c1ccc(NC(=O)c2cccs2)cc1`: the inhibition was -0.113%.

In the case of `COc1cc(SC)ccc1C(=O)Nc1nc(C)cs1`, the inhibition is 18.1% (active).

In the case of `Cc1cccn2c(=O)c3cc(C(=O)N4COCC4(C)C)n(C)c3nc12`, the inhibition is -4.28%.

For `CC(C)Oc1ccc(S(=O)(=O)N2CCOCC2)cc1NC(=O)C1CSC2(C)CCC(=O)N12` (stereo not drawn), the inhibition was -2.87%.

As for `OCCNCCOc1ccc(Cl)c(Cl)c1`, the inhibition is -2.77%.

In the case of `CN(C)N1C(N)=C(C#N)C(c2ccc(Br)cc2)C2=C1CCCC2=O` (stereo not drawn), the inhibition was -0.393%.

With `Cc1cc(C)c2nc(SCCC#N)nc(C)c2c1`, the inhibition is 4.53%.

Turning to `Cc1ccccc1-c1nc(C#N)c(NCc2ccco2)o1`, the inhibition is -0.838%.

As to `CC(C)(C)OC(=O)c1c(N)n(CCCN2CCCC2=O)c2nc3ccccc3nc12`, the inhibition is 41.8% (active).

In the case of `Cc1nc2ccccc2c2oc(C(=O)NCC3CCCO3)cc12` (stereo not drawn), the inhibition is 4.76%.

Turning to `COc1ccc(CCNc2cc(N3CCN(C(=O)c4ccccc4OC)CC3)ccc2[N+](=O)[O-])cc1OC`, the inhibition was 3.89%.

Turning to `O=C(c1ccc(NS(=O)(=O)c2ccc3[nH]c(=O)[nH]c3c2)cc1)N1CCCCC1`, the inhibition was 0.81%.

Turning to `CCN(CC(=O)Nc1ccc(S(=O)(=O)N2CCCC2)cc1)CC(=O)Nc1cccc(OC)c1`, the inhibition is 4.35%.

Regarding `CCCOc1ccc(CN(CCO)CCO)cc1C(=O)OC`, the inhibition was -2.69%.

On to `CCOC(=O)C1=C(O)/C(=C/c2ccc(OCC(=O)Nc3ccc(C)cc3)cc2)N=C1C`, for which the inhibition is 70.2% (active).

For the compound `CC(C)(C)c1ccc(C(=O)NCc2ccco2)cc1`, the inhibition is -1.24%.

Consider `N#C/C(=C/c1ccc(-c2ccccc2[N+](=O)[O-])o1)C(=O)NCCN1CCCCC1`, for which the inhibition was 0.797%.

As to `COC(=O)NNC1=CC(=O)CC(C)(C)C1`, the inhibition is 2.34%.

`COc1ccccc1CCNS(=O)(=O)c1cc2c3c(c1)C(C)C(=O)N3CCC2` (stereo not drawn): the inhibition was 4.16%.

`COc1ccc(C2CC(c3cccs3)=NN2c2ccc(F)cc2)cc1OC` (stereo not drawn): the inhibition was 53.2% (active).

For `COC(=O)c1cc2c(ccn2C)n1C`, the inhibition is 21.8% (active).

Turning to `CC1(C)CC(=O)NC=C(c2ccccc2)C1`, the inhibition is 25.4% (active).

Regarding `CCCn1nc(NS(=O)(=O)c2ccc(F)cc2)c2cc3ccccc3nc21`, the inhibition is 4.53%.

Turning to `CCCNC(=O)c1c(N)n(-c2ccc(S(N)(=O)=O)cc2)c2nc3ccccc3nc12`, the inhibition is 12.3%.

Consider `COc1ccc(CCNC(=O)c2ccccc2OCc2ccccc2)cc1`, for which the inhibition is 2.59%.

Regarding `Cc1cccc(Nc2nc(NCCO)nc(N3CCCC3)n2)c1`, the inhibition is -0.666%.

On to `COc1ccccc1/C=C/C1=NC(=C\N(C)C)/C(=O)O1`, for which the inhibition was 37% (active).

`COc1ccc(Cl)cc1NC(=O)CN(C)C(=O)c1cc2ccccc2cc1OC`: the inhibition was 1.71%.

(Values after PubChem BioAssay AID2216 (Broad Institute, 2009).)
